Pf growth 48h = P. falciparum growth inhibition at 48 hours (one generation) | P. falciparum luciferase growth in erythrocytes, 48 h | Potency, µM (titrated, usually from 28.7 µM), most hits filed as inhibitors | actives 5.9% (n = 310,000) | AID 504832
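Luciferase-expressing P. falciparum in infected erythrocytes (2% hematocrit, 0.1% parasitemia final) in RPMI 1640/0.5% Albumax were exposed to compound for 48 hours at 37 C, 5% CO2; growth read as luminescence.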
HCV inhibitor = HCV inhibition. AID 651820. actives 3.4% (n = 340,000). Huh7.5.1 HCVcc-Cre infection, luciferase reporter, 44 h. Potency, µM (doses to about 41.8 µM), most hits filed as inhibitors
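HCVcc-Cre virus at an moi near 0.5 was added right after compound to cells cultured 4 h from seeding (1,000 cells/well). Luciferase activity was determined 44 h later, 15 min after substrate addition at RT.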
Pf growth 96h = P. falciparum growth inhibition at 96 hour, primary screen for plastid delayed-death inhibitors; P. falciparum luciferase reporter growth, 96 h; Potency, µM (series often up to 28.7 µM), usual class: inhibitors; actives 6.9% (n = 320,000); AID 504834
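96 h incubation, 37 C, 5% CO2, of luciferase-reporter P. falciparum-infected RBCs (2% hematocrit, 0.05% parasitemia final) with test compounds; endpoint luminescence.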
HCMV antiviral = human cytomegalovirus inhibition; HFF cells, HCMV-luciferase reporter, 72 h; stronger effect = lower value; activity change, negative = inhibition, % at 57.5 µM; actives 4.5% (n = 410,000); AID 1259415; in the data active means activity change below about -60%; inconclusive means no clear call, values can overlap the other calls; inactive means above about -39%
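Two-dose cell screen: HFF monolayers treated with compounds and infected with luciferase-expressing HCMV at 1 PFU/cell, 72 h at 37C, then lysed for luciferase measurement.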
A number is an active result; – = inactive; ? = inconclusive; · = not tested or not shown; + = active, no number; ! = a repeat was not active; [ ] = remark or other dose. Shown are actives, neighbours in structure and some others; about 13% of the full set was active somewhere. Unless noted, the call rests on the fitted dose curve; in most records, active means well fitted inhibition curve with a large enough effect; inconclusive means small, poorly fitted or top-dose-only effect, or another doubt; inactive means no such curve, though single readings can be large or run the other way.

SMILES	Pf growth 48h	HCV inhibitor	Pf growth 96h	HCMV antiviral
Cn1nc(C(C)(C)C)cc1C(=O)N1CCCCC1c1cc(C(=O)NCc2ccccc2)no1 (stereo unspecified)	·	·	·	–
CCC(Cc1ccccc1)NC(=O)c1csc2c1CCCCC2 (stereo unspecified)	·	·	·	–
CCOc1ccc(S(=O)(=O)NCCC(=O)N2CCN(Cc3ccccc3)CC2)cc1	?	–	–	–
CCOc1ccc(CCNC(=O)c2ccc3[nH]c(C)c(C)c3c2)cc1	·	·	·	–
O=c1[nH]c(C2CCN(S(=O)(=O)c3ccccc3F)CC2)nc2c1nnn2Cc1ccc(F)cc1	–	–	–	–
CCOC(=O)C1=C(c2ccccc2)c2ccc(OC)cc2N(S(=O)(=O)C(F)(F)F)C1C(=O)OCC (stereo unspecified)	·	2µM	·	–
CN(C)c1ccc(/C=C/C=C2/SC(=S)N(c3ccccc3)C2=O)cc1	–	–	–	–
C/C(=N\NC(=O)c1ccccc1OCCOc1ccccc1)c1ccccc1F	12µM	?	?	–
COc1ccc(C[C@H]2CN3C(=NC[C@@H]3Cc3ccccc3)N2CCNC(=O)CCC2CCCCC2)cc1	3.7µM	–	2.9µM	–
Cc1cccc(N2CCN(C(=O)c3ccc4c(c3)c(C)c(C)n4C)CC2C)c1 (stereo unspecified)	–	?	–	+!
O=C(c1cnc2ccccn2c1=O)N1CCCc2ccccc21	–	–	–	-63.8
CCN(CC(=O)Nc1c(C(=O)OC)[nH]c2ccc(C)cc12)c1ccc2c(c1)OCO2	13µM	8.9µM	?	–
Cc1ccc(-n2nc3c(=O)n(CCCC(=O)NCc4ccco4)nc(C)c3c2C)cc1	12µM	?	?	–
CN1CCc2c(sc(N)c2C(=O)c2ccc(Cl)cc2)C1	?	–	4.7µM	–
Cc1nc(N2CCN(S(=O)(=O)c3ccc(Br)cc3)CC2)c2c(C)c(C)sc2n1	–	?	–	-63
COc1cc2c(cc1OC)C(c1cc3ccc(C)cc3[nH]c1=O)N(C(=O)c1ccco1)CC2 (stereo unspecified)	13µM	–	–	–
O=C(CN1C(=O)C2CCCCN2c2ccc(C(=O)N3CCCC3)cc21)NCc1ccccc1F (stereo unspecified)	·	·	·	–
CCn1c(C)[n+](CC)c2ccc(C(=O)N(C)c3ccccc3)cc21	–	–	–	–
COc1cc(C)nc(N2CCCC(C(=O)NC3CCC(C)CC3)C2)n1 (stereo unspecified)	–	–	2.9µM	·
c1ccc(OCCCc2nc(-c3ccccn3)no2)cc1	–	–	·	-105.6
OCCN1CCOCCN(CCO)CCOCC1	–	–	–	-92
Cc1ccc(NC(=O)C(=O)NCC(c2cccnc2)N2CCc3ccccc32)cc1Cl (stereo unspecified)	·	·	·	–
CCCCOc1c(Br)cc(CNCCCN2CCOCC2)cc1OC	13µM	4µM	10µM	–
COc1ccc(C2=Nc3ccccc3C2(O)CCN2C(=O)c3ccccc3C2=O)cc1 (stereo unspecified)	·	0.89µM	·	–
CC(=O)Nc1ccc(-c2nnc(SCC(=O)NCc3ccco3)n2C)cc1	·	–	6.6µM	–
SMILES	Pf growth 48h	HCV inhibitor	Pf growth 96h	HCMV antiviral
CC(=O)N1c2ccccc2CC1C(=O)N1CCN(c2ccccc2F)CC1 (stereo unspecified)	·	·	·	–
O=C(c1ccc(CSc2nc3ccncc3[nH]2)cc1)N1CCCCCC1	–	–	–	?
CC(=O)c1ccc(NC(=O)Nc2nnc(N3CCCC(C)C3)s2)cc1 (stereo unspecified)	·	·	·	–
[O-][n+]1ccccc1SCc1ccccc1	?	?	–	–
Cc1cccc(N=C2c3cc([N+](=O)[O-])ccc3-c3c2cc([N+](=O)[O-])cc3[N+](=O)[O-])c1	·	7.1µM	·	–
CCCc1sc(N/N=C/c2ccccn2)nc1-c1ccc(Br)cc1	1.65µM	3.16µM	–	-98.5
COc1ccccc1NC(=O)c1ccc(Br)o1	–	?	–	–
O=C(Cn1ncc2c3ccccc3n(Cc3ccc(F)cc3)c2c1=O)NCc1ccccn1	·	·	·	–
Cn1c(=O)c(C(=O)NNC(=O)c2ccccc2Cl)c(O)c2ccccc21	–	–	–	?
COc1cccc(-n2c(SCc3cccc(C)c3)nc3c([nH]c4ccccc43)c2=O)c1	·	·	·	–
CN(Cc1cccc(C(F)(F)F)c1)Cc1nc(-c2cnccn2)no1	–	–	7.38µM	–
c1ccc(CCNc2c3c(nc4ncnn24)CCC3)cc1	1.47µM	·	–	–
CC(=O)c1ccc(NC2=C(N3CCOCC3)C(=O)c3ccccc3C2=O)cc1	0.83µM	?	0.52µM	–
COc1ccc(CCNC(=O)c2ccc3c(c2)N(Cc2cc(C)ccc2C)C(=O)c2ccccc2S3=O)cc1OC (stereo unspecified)	·	·	·	–
CCOC(=O)c1[nH]c2ccc(OC)cc2c1NC(=O)CN1CCN(c2ccccn2)CC1	–	–	–	·
Cc1ccccc1-c1cc2c(nn1)-c1ccccc1C2=O	4.1µM	–	·	–
COc1ccc(NC(=O)C2CCCN2S(=O)(=O)c2cccc3cccnc23)c(OC)c1 (stereo unspecified)	–	–	10.4µM	–
O=C(Nc1nc(OCCN2CCCC2=O)cnc1/C=C\c1ccccc1)c1cc2ccccc2s1	·	·	·	–
CCOC(=O)c1ccc(NC(=O)c2ccccc2)cc1	–	?	·	–
COc1ccccc1C(=O)NCCC(=O)N1CCN(c2ccccc2O)CC1	11.7µM	–	?	–
Nc1nonc1-c1nc2ccccc2n1CC(=O)NC1CCCC1	–	–	10µM	–
CCOC(=O)c1cc2c(=O)n3ccccc3nc2n(CCCOC)c1=NC(=O)c1cc2ccccc2o1	·	·	·	–
N#CC1=C(N)N=C(SCc2cccc3ccccc23)C(C(N)=O)C12CCCCC2 (stereo unspecified)	·	–	12µM	–
COc1ccccc1-c1nc2cc3ccccc3cc2nc1-c1ccccc1OC	?	–	12µM	–
O=C(Nc1cccc(C(F)(F)F)c1)C1CCCN1S(=O)(=O)c1cccc2cccnc12 (stereo unspecified)	?	?	10.4µM	-92.5
SMILES	Pf growth 48h	HCV inhibitor	Pf growth 96h	HCMV antiviral
CCC1=Nc2cc(C(=O)NCc3ccco3)ccc2Sc2ccccc21	7.4µM	?	–	–
S=c1[nH]nc(-c2ccc(Cl)cc2Cl)n1-c1ccc2c(c1)OCCO2	–	–	–	–
COc1cccc(-n2c(SCc3ccccc3C)nc3c([nH]c4ccccc43)c2=O)c1	·	·	·	–
CCc1ccc(NC(=O)Cn2c(=O)n(Cc3ccco3)c(=O)c3cccnc32)cc1	·	·	·	–
CCOC(=O)C1=C(C)N=c2s/c(=C/c3ccc(OCC(=O)O)cc3)c(=O)n2C1c1cc(OC)c(OC)c(OC)c1 (stereo unspecified)	1µM	–	0.74µM	–
CCOC(=O)C1CCN(c2ncnc3c2c(-c2ccccc2)cn3-c2ccc(Cl)cc2)CC1	·	·	·	–
COc1cc(C(=O)N2CCN(CCc3ccccn3)CC2)cc(OC)c1OC	·	·	·	–
COc1ccc(CCc2nnc(CCC(=O)NCC3CCCO3)o2)cc1 (stereo unspecified)	–	–	–	-69.4
Cc1ccc2nc(-c3cccc(Cl)c3)c(Cc3ccccc3C(F)(F)F)n2c1	·	·	·	–
CCOC(=O)CS(=O)(=O)c1nc(-c2ccc(F)cc2)cc(C(F)(F)F)n1	–	10µM	·	·

High-throughput results deposited in PubChem by National Center for Advancing Translational Sciences (NCATS).
